Measured values published in PubChem BioAssay AID652154 (Broad Institute, 2013).
In all, about 360,000 compounds went through this assay and about 4,200 (1.2%) were called active. The sample as a whole holds a higher share of actives than the screen did. A number with no mark means an inactive call.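 How the source made its calls: active means mean replicate inhibition at least 60% with every replicate also reaching 60%; inconclusive means only one of the two criteria is met; inactive means mean below 60% and not all replicates reaching 60%.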

Experiment: PAX8 transcriptional activity inhibition in RMG-I – RMG-I cells, luciferase, single concentration, primary screen (AID 652154);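 further: luciferase light reporting Pax8 driven TPO promoter activity; plate controls were median of neutral control wells for no effect and mitoxantrone controls for full effect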
Conditions: RMG-I TPO-luciferase reporter, SteadyGlo, 24 h; at 12.6 µM; hits give high values

Structure (SMILES)	inhibition
COc1ccc(-c2ccc(C3[C@@H]4CN(S(=O)(=O)c5cn(C)cn5)C[C@H]3N4)cc2)cc1 (stereo not given in full)	-15.4%
OC[C@H]1[C@H](c2ccc(-c3ccccc3F)cc2)[C@H]2CN(Cc3cncnc3)CCCCN21	1.13%
CCCN(C)C[C@H]1Oc2cc(C#CCC3CCCC3)ccc2S(=O)(=O)N([C@@H](C)CO)C[C@@H]1C	2%
C[C@H](CO)N1C[C@H](C)[C@H](CN(C)C(=O)CCC(F)(F)F)OCCCC[C@H](C)Oc2ccc(NS(C)(=O)=O)cc2C1=O	-0.897%
Cc1cc(C)n2nc(SCC(N)=O)nc2n1	-3.44%
COc1ccccc1-c1ccc2c(c1)O[C@H](CN(C)C(=O)c1cccnc1)[C@H](C)CN([C@@H](C)CO)S2(=O)=O	-1.96%
COCC(=O)Nc1ccc2c(c1)OC[C@H](C)N(C(=O)c1cnccn1)C[C@@H](C)[C@H](OC)CN(C)C2=O	-7.83%
C[C@H]1CN([C@@H](C)CO)C(=O)c2ccccc2-c2ccccc2CO[C@H]1CN(C)S(=O)(=O)c1ccccc1C#N	-18.2%
CCC(=O)Nc1ccc2c(c1)C(=O)N(C)[C@@H]1CC[C@@H](CC(=O)Nc3cccc(OC)c3)O[C@@H]1CO2	8.78%
CCC(=O)Nc1ccc(Nc2nc(Cl)nc(Nc3ccc(NC(=O)CC)cc3)n2)cc1	1.45%
CCCCc1c(-c2ccc(Br)cc2)ncn1CCc1ccccc1OC	74% (active)
C[C@H](CO)N1C[C@H](C)[C@@H](CN(C)C(=O)Nc2ccc3c(c2)OCO3)Oc2ccc(NC(=O)NC3CCCCC3)cc2CC1=O	-23.2%
O=C(CCCO)N/N=C/c1cc(Br)ccc1O	65% (active)
CO[C@H]1O[C@H](CO)[C@@H](OC(=O)Nc2ccccc2-c2ccccc2)[C@H](OC(=O)Nc2ccccc2)[C@H]1OC(=O)Nc1ccccc1	80% (active)
COc1ccc(CNC(=O)COC(=O)C(CCSC)N2C(=O)c3ccccc3C2=O)cc1 (stereo not given)	-2%
O=c1oc2ccccc2cc1-c1cn(-c2ccccc2)c(=S)[nH]1	62.6% (active)
CC(C)C#Cc1ccc2c(c1)O[C@@H](CN(C)C(=O)NC(C)C)[C@H](C)CN([C@H](C)CO)S2(=O)=O	-13.2%
COc1ccc(S(=O)(=O)N2CCCCN3[C@H](CO)[C@@H](c4ccc(C#CC(C)C)cc4)[C@H]3C2)cc1	76.3% (active)
C[C@@H]1CN([C@H](C)CO)C(=O)c2cc(NS(=O)(=O)c3ccccc3)ccc2O[C@@H](C)CCCCO[C@H]1CN(C)S(=O)(=O)c1ccc(Cl)cc1	73.3% (active)
O=C(C[C@@H]1C=C[C@H](NC(=O)CN2CCOCC2)[C@@H](CO)O1)NC1CCC1	-5.79%

Structure (SMILES)	inhibition
CCOC(=O)Nc1ccc2c(c1)N(C(=O)CN1CCN3CCCC3C1)c1ccccc1CC2 (stereo not given)	-14.6%
C[C@@H]1CN([C@H](C)CO)C(=O)CCCn2cc(nn2)CO[C@@H]1CN(C)C(=O)Nc1ccc2c(c1)OCO2	-4.65%
COCC(=O)N(C)C[C@@H]1Oc2cc(C3=CCCC3)ccc2S(=O)(=O)N([C@@H](C)CO)C[C@H]1C	-21%
Cc1ccc(S(=O)(=O)Nc2ccc3c(c2)C(=O)N([C@H](C)CO)C[C@H](C)[C@H](CN(C)S(=O)(=O)c2ccc(F)cc2)OCCCC[C@@H](C)O3)cc1	-6.17%
C[C@@H]1CN([C@@H](C)CO)C(=O)c2cccc(NS(=O)(=O)c3cn(C)cn3)c2O[C@@H]1CN(C)Cc1ccc(Cl)c(Cl)c1	-5.72%
C[C@@H]1CCCCO[C@@H](CN(C)CC2CC2)[C@H](C)CN([C@H](C)CO)C(=O)c2cc(NS(=O)(=O)c3ccccc3)ccc2O1	3.85%
C[C@@H]1CCCCO[C@@H](CN(C)S(=O)(=O)c2cn(C)cn2)[C@H](C)CN([C@H](C)CO)C(=O)c2cc(NS(=O)(=O)c3ccc(Cl)cc3)ccc2O1	4.97%
CCS(=O)(=O)N1[C@H](C#N)[C@H](c2ccc(-c3cccc(F)c3)cc2)[C@@H]1CO	-12.2%
Cn1c(=O)[nH]c(=O)c2c1nc(N1CCN(C(c3ccccc3)c3ccccc3)CC1)n2CCO	84.2% (active)
O=C(Nc1ccccn1)C1CCN(S(=O)(=O)c2ccccc2)CC1	-150%
C[C@H](CO)N1C[C@H](C)[C@H](CN(C)Cc2ccncc2)Oc2ccc(NS(=O)(=O)c3ccc(F)cc3)cc2CC1=O	6.06%
CCCC#Cc1ccc([C@H]2[C@@H](CO)N3CCCCN(S(=O)(=O)Cc4ccccc4)C[C@H]23)cc1	86.5% (active)
COc1cc(/C=N/NC(=O)c2ccc(N3CCCC3=O)cc2)ccc1O	86.3% (active)
CC1(C)CC(=O)C=C(N2CCOCC2)C1	7.18%
O=C(Nc1cc(Cl)cc(Cl)c1)N[C@@H]1CC[C@H](CCNS(=O)(=O)c2cccc(F)c2)O[C@H]1CO	13.6%
COc1ccccc1C#Cc1ccc([C@@H]2[C@H](CO)N3CCCCN(C(=O)C4CCCC4)C[C@@H]23)cc1	-8.82%
COCC#Cc1ccc([C@H]2[C@H]3CN(Cc4ccncc4)CCCCN3[C@H]2CO)cc1	12.1%
Cc1ccccc1-c1ccc([C@@H]2[C@H](CO)N3CCCCN(S(=O)(=O)c4ccc(F)cc4)C[C@@H]23)cc1	-34.4%
CN1CCN(C(=O)C[C@H]2C[C@@H]3c4cc(NS(=O)(=O)c5ccc(F)cc5)ccc4O[C@@H]3[C@@H](CO)O2)CC1	-4.63%
C[C@@H]1CN([C@H](C)CO)C(=O)Cc2cc(NC(=O)C3CC3)ccc2O[C@H]1CN(C)Cc1ccc(Cl)c(Cl)c1	11.3%
